“And” between values parts separate entries of the source, which are not always exact repeats. Equal values may be shown once. Out of some 5,500 compounds screened, about 2,000 (36%) were called active. Inconclusive results (about 18%) are left out. No stated cut-off is given here; in the data, active means normalized growth mostly below about 0.91 (no sharp cut-off); inconclusive means no clear call, values can overlap the other calls; inactive means mostly above about 0.92. The list shows a part of the results.
Test: chemical genetic growth profiling, strain panel (AID 1159580);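 further: tested at 20 µM; growth read once vehicle control cultures reached saturation at 30 °C; 1 = growth at the plate median or of vehicle wells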
Details: growth OD

Measured: normalized growth

CC(C)NCC(O)c1ccc(O)c(O)c1 (stereo not given)
inactive: S. cerevisiae deletion strains, locus YJR075W, strain HOC1, stronger effect = lower value 1.01 and 1.02 | S. cerevisiae deletion strains, locus YKL009W, strain mrt4, stronger effect = lower value 0.979 | S. cerevisiae deletion strains, locus YKL068W, stronger effect = lower value 0.994 | S. cerevisiae deletion strains, locus YKL085W, strain MDH1 (second series), stronger effect = lower value 0.994 | S. cerevisiae deletion strains, locus YKL085W, strain MDH1, stronger effect = lower value 0.994 | S. cerevisiae deletion strains, locus YKL160W, strain elf1, stronger effect = lower value 0.966 | S. cerevisiae deletion strains, locus YKL190W, strain CNB1, stronger effect = lower value 0.996 | S. cerevisiae deletion strains, locus YKR001C, strain vps1, stronger effect = lower value 0.985 | S. cerevisiae deletion strains, locus YKR026C, strain gcn3, stronger effect = lower value 0.991 | S. cerevisiae deletion strains, locus YKR091W, strain srl3, stronger effect = lower value 0.996 | S. cerevisiae deletion strains, locus YLL001W, strain dnm1, stronger effect = lower value 0.955 | S. cerevisiae deletion strains, locus YLL026W, stronger effect = lower value 0.997 | S. cerevisiae deletion strains, locus YLL041C, strain sdh2, stronger effect = lower value 0.99 | S. cerevisiae deletion strains, locus YLR027C, strain aat2, stronger effect = lower value 1 | S. cerevisiae deletion strains, locus YLR039C, strain RIC1, stronger effect = lower value 1.08 | S. cerevisiae deletion strains, locus YLR058C, strain SHM2, stronger effect = lower value 1.01 | S. cerevisiae deletion strains, locus YLR102C, strain apc9, stronger effect = lower value 1 | S. cerevisiae deletion strains, locus YLR113W, strain HOG1, stronger effect = lower value 0.97 | S. cerevisiae deletion strains, locus YLR221C, strain rsa3, stronger effect = lower value 0.949 | S. cerevisiae deletion strains, locus YLR258W, strain gsy2, stronger effect = lower value 0.979 | S. cerevisiae deletion strains, locus YLR262C, strain YPT6 (second series), stronger effect = lower value 0.954 | S. cerevisiae deletion strains, locus YLR262C, strain YPT6, stronger effect = lower value 1.01 | S. cerevisiae deletion strains, locus YLR268W, strain sec22, stronger effect = lower value 1 | S. cerevisiae deletion strains, locus YLR320W, strain mms22, stronger effect = lower value 0.962 | S. cerevisiae deletion strains, locus YLR330W, strain CHS5, stronger effect = lower value 1.02 | S. cerevisiae deletion strains, locus YLR342W, strain FKS1 (second series), stronger effect = lower value 1.01 | S. cerevisiae deletion strains, locus YLR342W, strain FKS1, stronger effect = lower value 0.991 | S. cerevisiae deletion strains, locus YLR357W, strain rsc2, stronger effect = lower value 0.959 | S. cerevisiae deletion strains, locus YLR370C, strain arc18, stronger effect = lower value 0.977 | S. cerevisiae deletion strains, locus YLR371W, strain rom2, stronger effect = lower value 0.998 | S. cerevisiae deletion strains, locus YLR384C, strain iki3, stronger effect = lower value 0.996 | S. cerevisiae deletion strains, locus YLR418C, strain cdc73, stronger effect = lower value 0.986 | S. cerevisiae deletion strains, locus YML016C, strain PPZ1, stronger effect = lower value 1.01 | S. cerevisiae deletion strains, locus YML032C, strain rad52, stronger effect = lower value 0.989 | S. cerevisiae deletion strains, locus YML120C, strain ndi1, stronger effect = lower value 0.966 | S. cerevisiae deletion strains, locus YML124C, strain tub3, stronger effect = lower value 1 | S. cerevisiae deletion strains, locus YMR058W, strain fet3, stronger effect = lower value 0.991 | S. cerevisiae deletion strains, locus YMR078C, strain ctf18, stronger effect = lower value 1.01 | S. cerevisiae deletion strains, locus YMR125W, strain sto1, stronger effect = lower value 0.98 | S. cerevisiae deletion strains, locus YMR129W, stronger effect = lower value 0.991 | S. cerevisiae deletion strains, locus YMR205C, strain PFK2, stronger effect = lower value 0.971 | S. cerevisiae deletion strains, locus YMR223W, strain ubp8, stronger effect = lower value 0.99 | S. cerevisiae deletion strains, locus YMR231W, strain pep5, stronger effect = lower value 0.999 | S. cerevisiae deletion strains, locus YMR307W, strain GAS1, stronger effect = lower value 0.937 and 1.01 | S. cerevisiae deletion strains, locus YNL067W, strain RPL9B, stronger effect = lower value 1.01 | S. cerevisiae deletion strains, locus YNL071W, strain lat1, stronger effect = lower value 0.995 | S. cerevisiae deletion strains, locus YNL128W, strain TEP1, stronger effect = lower value 0.973 | S. cerevisiae deletion strains, locus YNL153C, strain GIM3, stronger effect = lower value 1 | S. cerevisiae deletion strains, locus YNL175C, strain NOP13, stronger effect = lower value 1.01 and 0.97 | S. cerevisiae deletion strains, locus YNL183C, strain NPR1, stronger effect = lower value 0.957 | S. cerevisiae deletion strains, locus YNL197C, strain WHI3, stronger effect = lower value 1.02 and 0.975 | S. cerevisiae deletion strains, locus YNL209W, strain ssb2, stronger effect = lower value 0.989 | S. cerevisiae deletion strains, locus YNL224C, strain SQS1, stronger effect = lower value 1 and 0.985 | S. cerevisiae deletion strains, locus YNL233W, strain BNI4, stronger effect = lower value 1.01 | S. cerevisiae deletion strains, locus YNL248C, strain rpa49, stronger effect = lower value 0.981 | S. cerevisiae deletion strains, locus YNL250W, strain rad50, stronger effect = lower value 0.985 | S. cerevisiae deletion strains, locus YNL271C, strain bni1, stronger effect = lower value 1 | S. cerevisiae deletion strains, locus YNL298W, strain CLA4, stronger effect = lower value 0.998 | S. cerevisiae deletion strains, locus YNL307C, strain MCK1, stronger effect = lower value 0.998 | S. cerevisiae deletion strains, locus YNL322C, strain KRE1 (second series), stronger effect = lower value 0.988 | S. cerevisiae deletion strains, locus YNL322C, strain KRE1, stronger effect = lower value 1.01 and 1 | S. cerevisiae deletion strains, locus YNR049C, strain mso1, stronger effect = lower value 0.995 | S. cerevisiae deletion strains, locus YNR052C, strain pop2, stronger effect = lower value 1 | S. cerevisiae deletion strains, locus YOL006C, strain TOP1, stronger effect = lower value 1.01 | S. cerevisiae deletion strains, locus YOL012C, strain htz1 0.826 | S. cerevisiae deletion strains, locus YOL147C, strain pex11, stronger effect = lower value 1 | S. cerevisiae deletion strains, locus YOR001W, strain rrp6, stronger effect = lower value 0.991 | S. cerevisiae deletion strains, locus YOR061W, strain CKA2, stronger effect = lower value 1.01 | S. cerevisiae deletion strains, locus YOR069W, strain VPS5, stronger effect = lower value 1.01 | S. cerevisiae deletion strains, locus YOR070C, strain gyp1, stronger effect = lower value 0.985 | S. cerevisiae deletion strains, locus YOR080W, strain dia2, stronger effect = lower value 0.992 | S. cerevisiae deletion strains, locus YOR083W, strain WHI5 (second series), stronger effect = lower value 0.998 and 0.969 | S. cerevisiae deletion strains, locus YOR083W, strain WHI5, stronger effect = lower value 0.981 | S. cerevisiae deletion strains, locus YOR106W, strain vam3, stronger effect = lower value 0.953 | S. cerevisiae deletion strains, locus YOR136W, strain idh2, stronger effect = lower value 0.997 | S. cerevisiae deletion strains, locus YOR144C, strain elg1, stronger effect = lower value 1 | S. cerevisiae deletion strains, locus YOR184W, strain ser1, stronger effect = lower value 1.01 | S. cerevisiae deletion strains, locus YOR231W, strain MKK1, stronger effect = lower value 0.952 | S. cerevisiae deletion strains, locus YOR265W, strain rbl2, stronger effect = lower value 0.996 | S. cerevisiae deletion strains, locus YOR270C, strain vph1, stronger effect = lower value 0.995 | S. cerevisiae deletion strains, locus YOR290C, strain snf2, stronger effect = lower value 0.939 | S. cerevisiae deletion strains, locus YOR316C, strain cot1, stronger effect = lower value 1.01 | S. cerevisiae deletion strains, locus YPL051W, strain arl3, stronger effect = lower value 0.967 | S. cerevisiae deletion strains, locus YPL055C, strain LGE1, stronger effect = lower value 1.01 | S. cerevisiae deletion strains, locus YPL078C, strain atp4, stronger effect = lower value 0.983 | S. cerevisiae deletion strains, locus YPL106C, strain sse1, stronger effect = lower value 0.929 | S. cerevisiae deletion strains, locus YPL240C, strain hsp82, stronger effect = lower value 0.976 | S. cerevisiae deletion strains, locus YPL241C, strain CIN2, stronger effect = lower value 0.994 | S. cerevisiae deletion strains, locus YPL256C, strain CLN2, stronger effect = lower value 0.99 | S. cerevisiae deletion strains, locus YPR119W, strain clb2, stronger effect = lower value 0.995 | S. cerevisiae deletion strains, locus YPR141C, strain kar3, stronger effect = lower value 0.992 | S. cerevisiae deletion strains, locus YPR163C, strain tif3, stronger effect = lower value 0.999 | S. cerevisiae deletion strains, locus YPR167C, strain met16, stronger effect = lower value 0.997 | S. cerevisiae deletion strains, strain wtn01, stronger effect = lower value 0.993 | S. cerevisiae strains, strain wild type, stronger effect = lower value 0.994

From PubChem BioAssay AID1159580 (chemical genetic matrix, 2015)
